A short description of the assay: activators of LNCaP cell differentiation, retest, confirmation, side scatter shift, flow cytometry (AID 1069).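 Also: LNCaP human prostate cancer cells in low-serum medium with charcoal-stripped FBS; percent of cells with raised granularity gated so DMSO controls show 10%.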 Conditions: 4 d, stronger effect = higher value. A general note: A flow cytometer gives signals particle by particle.

Active and inactive are the calls of the source.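 The calls were made as follows: active = high combined rank on largest and smallest cell-count-weighted shift across three tests, rank score above 45, floors 50 and 25 (some results past the limit were not filed as active); inactive = the rest.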

On to `Cc1cc(N2CCN(C)CC2)nc2ccc(NC(=O)c3ccc4c(c3)OCO4)cc12`, for which the side scatter shift is 71.9% (active) (at 100 µM) and 24.6% (side scatter shift, at 10 µM).

In the case of `Cc1oc(-c2cccc(Cl)c2)nc1CN1CCC(C(=O)NCc2ccco2)CC1`, the side scatter shift is 35% (inactive) (at 100 µM) and 6.2% (side scatter shift, at 10 µM).

Regarding `Cc1oc(-c2ccc(Cl)cc2)nc1CN1CCC(C(=O)NCCCN2CCCC2=O)CC1`, the side scatter shift (at 100 µM) was 11.8% (inactive) and the side scatter shift (side scatter shift, at 10 µM) was determined as 1.8%.

In the case of `CCN1CCN(CCNC(=O)C2CCN(Cc3nc(-c4ccc(Cl)cc4)oc3C)CC2)CC1`, the side scatter shift runs as follows: (at 100 µM) 44.7% (active); (side scatter shift, at 10 µM) 28.8%.

As to `O=C(Cn1cc2c(n1)CCCC2)NCCCN1CCN(c2ccccc2F)CC1`, the side scatter shift was 56.4% (active) (at 100 µM) and 4.95% (side scatter shift, at 10 µM).

Take `N#CC1=C(N)OC2=C(C(=O)CCC2)C1c1ccc(OC(=O)N2CCOCC2)cc1` (stereo not given): the side scatter shift was 7.8% (inactive) (at 100 µM) and 2.45% (side scatter shift, at 10 µM).

For `CC(C)(C)C1CCc2onc(C(=O)Nc3cnn(Cc4ccc(F)cc4)c3)c2C1` (stereo not given), the side scatter shift is, setting by setting: (at 100 µM) 25.8% (inactive); (side scatter shift, at 10 µM) 3.7%.

With `Nc1ccccc1NC(=O)c1ccccc1N`, the side scatter shift is 5.9% (inactive) (at 100 µM) and 2.1% (side scatter shift, at 10 µM).

Regarding `O=C(Nc1c(C(=O)N2CCOCC2)cnn1-c1ccccc1)c1ccco1`, the side scatter shift is, setting by setting: (at 100 µM) 7.5% (inactive); (side scatter shift, at 10 µM) 5.15%.

`Cc1ccc(-c2noc(CCC(=O)NCCCN3CCN(c4cccc(Cl)c4)CC3)n2)cc1`: the side scatter shift was 31.8% (inactive) (at 100 µM) and 11.5% (side scatter shift, at 10 µM).

For the molecule `Nc1cccc2cnccc12`, the side scatter shift reads like this: (at 100 µM) 4.1% (inactive); (side scatter shift, at 10 µM) 6.95%.

As for `COc1ccc(N2CCN(c3oc(COc4ccccc4Cl)nc3C#N)CC2)cc1`, the side scatter shift is 24.8% (inactive) (at 100 µM) and 9.2% (side scatter shift, at 10 µM).

Turning to `O=c1c2ccccc2nnn1CSc1nnc2sc3ccccc3n12`, the side scatter shift by setting is: (at 100 µM) 15.6% (inactive); (side scatter shift, at 10 µM) 4.8%.

`Cc1oc(-c2ccccc2F)nc1CN1CCC(C(=O)NC2CC2)CC1`: the side scatter shift (at 100 µM) is 13.5% (inactive) and the side scatter shift (side scatter shift, at 10 µM) is 2.4%.

Take `OCc1nc2ccccc2n1CCCOc1ccccc1`: the side scatter shift is, setting by setting: (at 100 µM) 6.7% (inactive); (side scatter shift, at 10 µM) 5.1%.

As to `Cc1ccccc1-c1nc(CN2CCC(C(=O)NCCCN3CCOCC3)CC2)c(C)o1`, the side scatter shift by setting is: (at 100 µM) 78.9% (active); (side scatter shift, at 10 µM) 13.4%.

With `CCN1CCN(C(=O)C2CCN(Cc3nc(-c4cccc(Cl)c4)oc3C)CC2)CC1`, the side scatter shift is 16.7% (inactive) (at 100 µM) and 19.1% (side scatter shift, at 10 µM).

In the case of `Cc1oc(-c2ccc(Cl)cc2)nc1CN1CCCC(C(=O)N2CCN(C(=O)c3ccco3)CC2)C1` (stereo not given), the side scatter shift is 42.1% (inactive) (at 100 µM) and 3.65% (side scatter shift, at 10 µM).

Regarding `CCCCOc1ccccc1NC(=O)Cn1c(-c2nonc2N)nc2ccccc21`, the side scatter shift runs as follows: (at 100 µM) 19.2% (inactive); (side scatter shift, at 10 µM) 17.4%.

`O=C(CN1CCN(Cc2ccc3c(c2)OCO3)CC1)N1CCc2[nH]c3ccc(F)cc3c2C1`: the side scatter shift is, setting by setting: (at 100 µM) 20.8% (inactive); (side scatter shift, at 10 µM) 7.3%.

Regarding `CC(C)Cc1nc2oc3c(N4CCN(CCO)CC4)ncnc3c2c2c1CCCC2`, the side scatter shift is, setting by setting: (at 100 µM) 33.3% (inactive); (side scatter shift, at 10 µM) 5.25%.

Turning to `Cc1oc(-c2ccc(Cl)cc2)nc1CN1CCCC(C(=O)NCCCN2CCOCC2)C1` (stereo not given), the side scatter shift by setting is: (at 100 µM) 42.9% (inactive); (side scatter shift, at 10 µM) 16.6%.

Take `Cc1ccc2c(c1)c1c(n2CC(O)CNC(CO)(CO)CO)CCCC1` (stereo not given): the side scatter shift by setting is: (at 100 µM) 34.3% (inactive); (side scatter shift, at 10 µM) 12.4%.

Consider `CCCNC(=O)C1CN(S(=O)(=O)c2ccccc2)CCN1S(=O)(=O)c1ccccc1` (stereo not given), for which the side scatter shift (at 100 µM) was 13.3% (inactive) and the side scatter shift (side scatter shift, at 10 µM) amounted to 8%.

`CCCc1cc(-c2n[nH]c(C)c2-c2ccc(C(=O)OCC)o2)c(O)cc1O`: the side scatter shift was 42.9% (inactive) (at 100 µM) and 5.15% (side scatter shift, at 10 µM).

In the case of `COc1ccc(S(=O)(=O)CCC(=O)O)cc1`, the side scatter shift (at 100 µM) was 16.3% (inactive) and the side scatter shift (side scatter shift, at 10 µM) was 7.3%.

As for `COC(=O)Nc1sccc1C(=O)Nc1sccc1C(=O)OC`, the side scatter shift (at 100 µM) was 18.8% (inactive) and the side scatter shift (side scatter shift, at 10 µM) was determined as 8.85%.

As for `CC(C)n1c(=S)[nH]c2c1c(=O)[nH]c(=O)n2C`, the side scatter shift is, setting by setting: (at 100 µM) 8.1% (inactive); (side scatter shift, at 10 µM) 2.4%.

For `COc1ccc(-c2coc3c(CN4CCCCC4)c(O)c(CN4CCCCC4)c(O)c3c2=O)cc1`, the side scatter shift was 28.6% (inactive) (at 100 µM) and 3.3% (side scatter shift, at 10 µM).

Turning to `CCC(C(=O)Nc1ccccc1OC)n1c(C(=O)OC)cc2ccsc21` (stereo not given), the side scatter shift was 12.2% (inactive) (at 100 µM) and 2.5% (side scatter shift, at 10 µM).

As for `O=C(Cn1c(=O)[nH]c2ccsc2c1=O)NC1CCCCCC1`, the side scatter shift runs as follows: (at 100 µM) 2.5% (inactive); (side scatter shift, at 10 µM) 5.85%.

Consider `C=CCn1c(=N)n(CC(O)COc2ccccc2OC)c2ccccc21` (stereo not given), for which the side scatter shift by setting is: (at 100 µM) 13.8% (inactive); (side scatter shift, at 10 µM) 2.35%.

Regarding `COc1ccc(-c2cc(C(F)(F)F)nc(N3CCN(Cc4ccccc4)CC3)n2)cc1OC`, the side scatter shift by setting is: (at 100 µM) 51.3% (active); (side scatter shift, at 10 µM) 5.3%.

Turning to `Cn1c(=O)n(C)c2cc(CN3C(=O)OC(C)(C)C3(C)O)ccc21` (stereo not given), the side scatter shift reads like this: (at 100 µM) 7.1% (inactive); (side scatter shift, at 10 µM) 2.45%.

As to `COc1ccc(Cc2noc(-c3ccc(C)cc3)n2)cc1`, the side scatter shift runs as follows: (at 100 µM) 21.4% (inactive); (side scatter shift, at 10 µM) 10.1%.

Turning to `Cc1oc(-c2cccc(Cl)c2)nc1CN1CCC(C(=O)NCCCN2CCCC2=O)CC1`, the side scatter shift reads like this: (at 100 µM) 15.1% (inactive); (side scatter shift, at 10 µM) 2.65%.

On to `Cc1cc(NC(=O)CSc2nnc(Cn3c(=O)sc4ccccc43)n2-c2ccccc2C)no1`, for which the side scatter shift reads like this: (at 100 µM) 26.5% (inactive); (side scatter shift, at 10 µM) 8.25%.

For `COc1ccc(-c2cc(-c3ccc(F)cc3)nc(N3CCN(C)CC3)n2)cc1`, the side scatter shift was 33.3% (inactive) (at 100 µM) and 14.8% (side scatter shift, at 10 µM).

As for `Cc1nc(NCCNC(=O)c2ccco2)c2c(C)c(C)sc2n1`, the side scatter shift runs as follows: (at 100 µM) 24.1% (inactive); (side scatter shift, at 10 µM) 4.2%.

Consider `O=C(NC1CCCC1)C1CCN(S(=O)(=O)c2cccc3cccnc23)CC1`, for which the side scatter shift is 15.9% (inactive) (at 100 µM) and 1.65% (side scatter shift, at 10 µM).

Source of the values: PubChem BioAssay AID1069 (NMMLSC, 2008).
